Screening data from PubChem.
Shown are actives, neighbours in structure and some others; about 7.5% of the full set was active somewhere.
Rab9 promoter act – activates the Rab9 promoter. Huh7 Rab9 promoter-luciferase reporter, luminescence, 24 h. Potency, µM (top dose mostly 9.22 µM), for the others: at the highest dose activation, negative = inhibition, actives largely listed as activators. 320,000 compounds, 2.8% hits. AID 485297; note: % of control where 0% means no effect; nearly all actives have a fitted effect of over 60% in size
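Luminescence from Amplite-detected luciferase (10 minutes, ambient) reports Rab9 promoter activation. Before that, stable Rab9-luciferase Huh7 cells (1500/well, reduced-serum OP-MEM I plus 10% FBS) were exposed to compound for 24 hours at 37C.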
ELG1 genotox – genotoxicity induction in ELG1-luciferase HEK293T cells; HEK293T ELG1-luciferase reporter, luminescence, 16 h; Potency, µM (titrated, usually from 46 µM), for the others: at the highest dose activity change, positive = activation, actives largely listed as activators; 330,000 compounds, 1.3% hits; AID 504466; note: % of control where 0% means no effect; nearly all actives have a fitted effect of over 60% in size
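Cells (2,000/well) expressing the ELG1-luciferase fusion are dosed by pin tool and kept 16 hr at 37 °C, 5% CO2. Signal comes from ONE-Glo luciferase reagent after 30 min at room temperature.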
FLuc counter – firefly luciferase modulation, counter-screen for miR-21 project | AID 588342 | P08659 | purified FLuc, Km substrates, luminescence inhibition | 360,000 compounds, 6.9% hits | Potency, µM (titrated, usually from 57.5 µM), for inactives: top-dose activity change, negative = inhibition, usual class: inhibitors;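 note: plate controls were vehicle for no effect and reference inhibitor for full effect; nearly all actives have a fitted effect of over 55% in size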
Target sequence (P08659 whole entry, looked up): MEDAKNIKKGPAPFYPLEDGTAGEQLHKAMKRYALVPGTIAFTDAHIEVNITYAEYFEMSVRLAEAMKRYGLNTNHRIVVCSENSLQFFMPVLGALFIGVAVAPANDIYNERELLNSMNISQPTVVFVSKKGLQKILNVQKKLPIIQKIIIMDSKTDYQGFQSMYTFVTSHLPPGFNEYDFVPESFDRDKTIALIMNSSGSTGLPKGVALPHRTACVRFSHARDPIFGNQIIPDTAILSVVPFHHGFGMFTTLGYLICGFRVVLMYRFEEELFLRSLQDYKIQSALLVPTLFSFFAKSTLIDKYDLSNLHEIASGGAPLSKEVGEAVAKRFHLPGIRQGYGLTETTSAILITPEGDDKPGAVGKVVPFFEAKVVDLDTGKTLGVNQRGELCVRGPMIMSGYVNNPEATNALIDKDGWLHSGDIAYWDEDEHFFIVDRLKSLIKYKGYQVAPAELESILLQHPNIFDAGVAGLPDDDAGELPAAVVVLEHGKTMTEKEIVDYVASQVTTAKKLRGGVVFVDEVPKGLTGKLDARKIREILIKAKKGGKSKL
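Purified P. pyralis luciferase (10nM final) with 10uM D-luciferin and 10uM ATP (Km levels) in 50mM Tris acetate pH 7.5, 10mM Mg acetate, 0.01% Tween-20, 0.05% BSA; qHTS 6-point titration, ~60 µM downward; luminescence read.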
NPC1 promoter act – activates the NPC1 promoter. Huh7 NPC1 promoter luciferase reporter, 24 h. Potency, µM (highest dose often 9.22 µM), for the others: top-dose activation, usual class: activators. 320,000 compounds, 2.4% hits; note: % of control where 0% means no effect; nearly all actives have a fitted effect of over 60% in size
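Luciferase expression driven by the NPC1 promoter was measured in stably transfected Huh7 cells after a 24 h compound incubation, using a luciferase reagent and a luminescence read.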
SMN2 splice up – increases expression of the SMN2 splice variant; 210,000 compounds, 2.8% hits; Potency, µM (top dose mostly 46.1 µM), without a hit: at the highest dose activity change, positive = activation, usual class: activators; HEK293 SMN2-luciferase splicing reporter, luminescence, 30-36 h; AID 1458; note: % of control where 0% means no effect; nearly all actives have a fitted effect of over 55% in size
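qHTS luciferase splicing reporter: luminescence rises when SMN2 exon 7 is included in transfected HEK293 cells. Compound exposure lasted 30-36 h at 37C, with 4.5 mM final sodium butyrate as control, followed by a ONE-Glo read.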
Starred values were filed as active, the others as inactive; ? = inconclusive; · = not tested or not shown; [ ] = remark or other dose. Calls come from the whole dose curve; as a rule, active = well fitted curve in the direction sought with a large enough effect; inconclusive = small, poorly fitted or top-dose-only effect, or another doubt; inactive = no such curve, though single readings can be large; an effect the other way counts as inactive or inconclusive. Potency is the fitted concentration of half-maximal effect.

SMILES	Rab9 promoter act	ELG1 genotox	FLuc counter	NPC1 promoter act	SMN2 splice up
O=C(NCc1ccco1)c1cccs1	-4.0%	-0.8%	-1.9%	3.9%	-11.5%
COc1cc(S(=O)(=O)NCC2CCCO2)ccc1Br (stereo not given)	-2.4%	-1.5%	-0.7%	1.1%	11.6%
COc1ccc(C)cc1NC(=O)Nc1cccc(C(=O)O)c1	-1.9%	3.8%	?	-0.7%	·
Nc1ccc2nc(-c3ccc(Cl)cc3)[nH]c2c1	?	16.4µM*	1.9µM*	?	?
Cc1ccc(-c2cc(=O)c3cc(Cl)ccc3[nH]2)cc1	3.98µM*	?	0.536µM*	?	·
COc1cccc(/C=C2/C(=O)NN(c3ccc(C)c(C)c3)C2=O)c1	-1.2%	12.5%	?	3.0%	·
Cc1ccc2c(c1)N=C(c1ccc(Cl)cc1)CO2	2.51µM*	?	1.69µM*	3.55µM*	22.4µM*
Clc1ccccc1Nc1ncnc2c1nnn2Cc1ccccc1	3.1%	-2.7%	-11.3%	1.5%	11.7%
Cc1cc2cc(NC(=O)c3ccco3)ccc2[nH]1	?	14.2%	15.1µM*	?	27.5%
CN(C)c1cc[n+](CC(=O)c2ccc(OC(F)F)cc2)cc1	-22.1%	-6.9%	-1.5%	-15.8%	·
CC(C)CC(=O)Nc1ccc(Nc2ccccc2)cc1	11.7%	-3.9%	19µM*	1.6%	15.3%
Cn1c(=NC(=O)c2cccc([N+](=O)[O-])c2)sc2ccccc21	2.82µM*	0.82µM*	0.338µM*	?	1.58µM*
COc1cc(/C=C/c2ccc3cccc(OC)c3n2)c(OC(C)=O)c([N+](=O)[O-])c1	4.3%	-7.9%	-4.0%	0.7%	-65.4%
CC1Cc2cc(-c3csc(N)n3)ccc2O1 (stereo not given)	1.26µM*	?	9.53µM*	?	·
CCCN(CC(=O)Nc1ccccc1OC)C(=O)CCCN1C(=O)c2ccccc2C1=O	2.4%	-0.6%	4.4%	0.8%	·
CN(C)CCCNc1ncnc2nc[nH]c12	·	·	·	·	0.8%[9.22 µM]
O=S(=O)(c1ccc(-c2nc3ccccc3s2)cc1)N1CCCC1	2.82µM*	?	-11.8%	?	-12.6%
Cc1[nH]c(C)c2c(=O)n(-c3ccccc3)ncc12	?	20.6µM*	?	17.6%	-0.4%
CCCCn1nnc(NC(=O)c2cc3ccccc3o2)n1	1.58µM*	6.51µM*	?	3.16µM*	?
O=C(CSc1ccsc1[N+](=O)[O-])NCCc1ccc(Cl)cc1	-8.0%	0.3%	-1.3%	2.2%	-13.4%
Cc1cc2nc3ccc(=[N+](C)C)cc-3sc2cc1N	13.9%	-2.4%	16.9µM*	11.7%	·
COCCCNC(=O)C(=O)N/N=C/c1cc2c(cc1Br)OCO2	-0.6%	2.2%	-2.4%	-1.4%	20.3%
Cc1cc(NC(=O)c2cc(-c3ccncc3)nc3c(C)cccc23)no1	-19.7%	-2.2%	1.9%	-15.4%	1.4%
O=C(CCN1C(=O)/C(=C/c2cccs2)SC1=S)Nc1ccc(C(=O)O)c(O)c1	-0.6%	1.9%	16.9µM*	-1.8%	·
Cc1ccccc1C(=O)NCCSc1ccccc1	2.82µM*	7.31µM*	9.53µM*	3.55µM*	12.6µM*
SMILES	Rab9 promoter act	ELG1 genotox	FLuc counter	NPC1 promoter act	SMN2 splice up
Cc1ccc(Nc2nc3ccc(C(=O)c4ccccc4)cc3n3c(C)nnc23)c(C)c1	·	·	-2.0%	·	·
CC(NC(=O)C1CCCCC1)c1ccc2c(c1)OCCO2 (stereo not given)	-8.8%	-0.6%	1.3%	-1.4%	-6.1%
CCCOc1ccc(C(=O)Nc2ccc(NC(=O)c3cccs3)cc2)cc1	12.1%	4.9%	-2.8%	0.6%	·
CCOP(=O)(OCC)C(Nc1ccccc1)c1ccco1 (stereo not given)	2.3%	16.8%	3.5%	-0.4%	-20.7%
CC(=O)c1ccc(NC(=O)c2ccc3nc(-c4ccco4)c(-c4ccco4)nc3c2)cc1	-7.1%	-8.3%	12µM*	-7.7%	14.0%
CCNc1nc(N)nc(Oc2ccc(C(=O)OC)cc2)n1	3.16µM*	11.6µM*	19µM*	?	25.1µM*
Cc1ccc(C(=O)Nc2ccccc2C(=O)Nc2ccccn2)cc1Cl	16.9%	3.0%	5.36µM*	2.3%	·
Cc1cc2nc(-c3ccc(SCc4ccc(C(=O)O)cc4)nc3)[nH]c2cc1C	?	?	4.26µM*	?	·
COc1cc(-c2nc3ccccc3s2)ccc1O	?	?	8.49µM*	6.3%	?
O=C(NCCO)C(=O)c1c(-c2ccc(Cl)cc2)cc2ccccn12	-2.2%	-3.9%	1.7%	0.8%	-9.7%
O=[N+]([O-])c1cc(-c2ccc(C(=S)N3CCOCC3)o2)ccc1Cl	7.5%	15.5%	15.1µM*	-9.8%	25.5%
Cn1c(=NC(=O)CCl)sc2ccccc21	-50.5%	?	-13.8%	-46.5%	-79.7%
CC1=Nc2cc(Cl)ccc2Oc2ccccc21	1.0%	-1.2%	-15.6%	-2.3%	·
O=C(CSCc1ccco1)c1cccs1	1.26µM*	11.6µM*	9.53µM*	3.98µM*	6.8%
Cc1ccc(C)c(C2=NNC(=NCc3ccccc3)SC2)c1	1.0%	-9.8%	-14.8%	11.3%	-2.7%
COc1ccc(NC(=S)N2CCCC(c3nc4ccc(C)cc4[nH]3)C2)cc1 (stereo not given)	-6.3%	-1.8%	13.5µM*	-1.1%	·
CC(=O)c1cccc(NC(=O)CCc2c(C)nc3c(c(C)nn3-c3ccccc3)c2C)c1	·	·	-5.7%	·	2.6%
O=C(COc1ccccc1Cl)NC(=S)N1CCc2ccccc21	-1.9%	0.7%	?	1.5%	7.4%
Cc1ccc(C(=O)Nc2ccccc2N2CCN(C(=O)C(C)C)CC2)cc1	-1.4%	-12.1%	-1.4%	15.6%	-10.0%
COc1ccc(/C=C/C2=NN(C)C(=O)CC2)cc1	2.82µM*	?	10.7µM*	2µM*	11.2µM*
O=C(NC(=S)NCC1CCCO1)c1ccc(Cl)cc1Cl (stereo not given)	1.3%	6.8%	-3.8%	2.8%	17.3%
c1csc(-c2csc(-c3cccs3)n2)c1	?	20.6µM*	12µM*	19.6%	3.3%
Cc1c(/C(O)=C2/C(=O)C(=O)N(CCN3CCOCC3)C2c2ccccn2)cnn1-c1ccccc1 (stereo not given)	-16.9%	?	16.9µM*	-10.3%	-27.0%
